hcDAF-12 act = H. contortus DAF-12 activation, primary screen. actives 1.4% (n = 370,000). HEK293 hcDAF-12 lit1-tk-luc reporter, luminescence; 0% DMSO, 100% Δ7-dafachronic acid. activation, % at 6.8 µM;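 active = activation above the mean of all tested compounds plus 3 SD, cut at about 5.5% in these data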
hgDAF-12 ag = agonists of H. glycines DAF-12 nuclear receptor; HEK293 GAL4-hgDAF12 UAS-luciferase reporter, agonist luminescence; normalized to butyrate control; activation, % at 6.8 µM; actives 1.8% (n = 370,000); AID 687014;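 active = activation above a cutoff set at the mean of all screened compounds plus 3 SD, cut at about 10% in these data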
ssDAF12 agonist = activates DAF-12 receptor from parasite S. stercoralis; actives 1% (n = 370,000); HEK293 ssDAF-12/GRIP1 lit1-tk-luc reporter, luminescence; % of 3 µM dafachronic acid response; activation, % at 6.8 µM; AID 652126;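 active = activation above the mean over all tested compounds plus 3 SD, cut at about 0.9% in these data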
Rev-erbA mod = modulates human Rev-erb alpha binding to DNA. Rev-erbα–FITC-DNA binding, fluorescence polarization, 90 min. AID 1259318. P20393. actives 0.79% (n = 370,000). activity, % at 10 µM;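 active = activity above about 14%, limit read from the data; passing the limit was not always enough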
DAX1 inh-1 = inhibitors of human orphan nuclear receptor DAX1 (NR0B1). actives 0.99% (n = 340,000). inhibition, % at 6.75 µM. HEK293 Gal4-DAX1 luciferase reporter, luminescence. AID 504766. P51843;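 active = inhibition above the mean over all tested compounds plus 3 SD, cut at about 4.2% in these data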;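 note: inhibition shows as a rise in luminescence from relieved DAX1 repression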
Target sequence (P51843 207-470 limits assumed): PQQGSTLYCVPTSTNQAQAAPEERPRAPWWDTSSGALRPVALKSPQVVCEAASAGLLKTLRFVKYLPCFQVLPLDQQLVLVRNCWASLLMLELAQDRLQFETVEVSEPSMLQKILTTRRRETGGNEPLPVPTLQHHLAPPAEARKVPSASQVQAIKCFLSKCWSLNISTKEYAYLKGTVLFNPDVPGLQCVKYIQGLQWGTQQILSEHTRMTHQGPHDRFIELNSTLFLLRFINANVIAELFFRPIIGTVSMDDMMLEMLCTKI
DAX1 inh-2 = inhibitors of DAX1 repression of SF-1 activated StAR promoter; inhibition, % at 6.8 µM; HEK293T StAR-luciferase reporter, SF-1/DAX-1 repression relief; actives 1.1% (n = 370,000); AID 652010;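 active = inhibition above the mean over all tested compounds plus 3 SD, cut at about 3.6% in these data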;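 note: higher inhibition means more luminescence from relief of DAX-1 repression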
DAX1 inh confirm = NR0B1 (human) inhibition, confirmation; shares compounds with DAX1 inh-2; actives 87% (n = 2,400); HEK293T StAR-promoter luciferase reporter, SF-1/DAX-1 repression; inhibition, % at 6.8 µM;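 active = inhibition above the average of every tested compound plus 3 SD, cut at about 3.8% in these data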;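 note: active compounds raise luminescence by relieving repression of the StAR reporter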
Target sequence (P51843 whole entry, looked up): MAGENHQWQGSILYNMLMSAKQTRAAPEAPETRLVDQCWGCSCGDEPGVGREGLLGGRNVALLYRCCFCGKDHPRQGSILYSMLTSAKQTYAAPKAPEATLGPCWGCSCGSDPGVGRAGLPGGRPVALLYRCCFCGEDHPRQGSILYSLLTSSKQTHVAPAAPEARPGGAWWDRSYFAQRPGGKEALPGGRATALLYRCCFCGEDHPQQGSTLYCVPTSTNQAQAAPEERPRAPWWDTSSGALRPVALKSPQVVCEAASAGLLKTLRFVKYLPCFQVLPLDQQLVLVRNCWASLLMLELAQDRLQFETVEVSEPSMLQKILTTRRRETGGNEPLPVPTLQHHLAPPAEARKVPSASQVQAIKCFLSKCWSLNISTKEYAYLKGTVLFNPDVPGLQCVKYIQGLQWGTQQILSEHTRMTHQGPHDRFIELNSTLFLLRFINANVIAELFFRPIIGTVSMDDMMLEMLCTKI
SF1 mutant ctr = nonselective inhibitor or artifact in SF-1 mutant DAX1 counter-screen; shares compounds with DAX1 inh-2; HEK293 StAR-luciferase, SF-1 AF2 mutant, luminescence; inhibition, % at 6.8 µM; actives 78% (n = 2,400); AID 652136;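 active = inhibition above the mean of all tested compounds plus 3 SD, cut at about 3% in these data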
LXRb hcDAF ctr = LXR-beta agonism as hcDAF-12 counter-screen; AID 743027; 3,400 tested, under 10 active; activation, % at 6.8 µM; shares compounds with hcDAF-12 act; HEK293 Gal4-LXR tk-luc reporter, luminescence, 24 h; normalized: DMSO 0%, positive control 100%;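 active = mean percent activation of the reporter above a cutoff set as the average over tested compounds plus their standard deviation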
hcDAF12 conf = confirmation of H. contortus DAF-12 agonists; shares compounds with hcDAF-12 act; HEK293 hcDAF-12 lit1-tk-luc reporter, luminescence; % of Δ7-dafachronic acid response; activation, % at 6.8 µM; actives 61% (n = 3,400);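 active = mean activation across triplicate tests above the threshold derived from the earlier primary screen, cut at about 5.5% in these data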
Each line names hits and unclear results; the compound was inactive in the other large screens (follow-up assays come after a bar, where shown). An excerpt weighted towards active compounds, which were near 4.8% of everything screened.

O=C1c2ccccc2S(=O)(=O)N1CC1CC(c2ccccc2Cl)=NO1 (stereo not given)	hcDAF-12 act 8.7, hgDAF-12 ag 15.4, DAX1 inh-2 5.5 | DAX1 inh confirm 11.0 | SF1 mutant ctr 8.1 | LXRb hcDAF ctr inactive | hcDAF12 conf 13.2
CC(=O)Nc1ccc(NC(=O)CSc2nnc(NC(=O)c3cccc(F)c3)s2)cc1	hcDAF-12 act 11.6, ssDAF12 agonist 1.1, DAX1 inh-2 7.5 | DAX1 inh confirm 4.6 | SF1 mutant ctr 4.6 | LXRb hcDAF ctr inactive | hcDAF12 conf inactive
COc1cc(-n2c(C)nc3cc(C(=O)N4CCN(C(C)=O)CC4)ccc32)cc(OC)c1OC	none (no result: DAX1 inh-1)
COc1ccc(/C=C2/CN(Cc3ccc(OC)cc3OC)C3=NC(c4ccc5ccccc5c4)CC(=O)N32)cc1 (stereo not given)	none (no result: DAX1 inh-1, DAX1 inh-2)
CNc1c(C(=O)O)ccc2c1C(=O)c1ccccc1C2=O	none
CCCCN(CC)CCNC(=O)c1cc2c(=O)n(CC)c3ccccc3c2s1	none
CCc1ccc(-c2cc(C(=O)Nn3cnnc3)c3ccccc3n2)cc1	hcDAF-12 act 11.0, DAX1 inh-2 6.0 | DAX1 inh confirm 10.8 | SF1 mutant ctr 4.2 | LXRb hcDAF ctr inactive | hcDAF12 conf 11.3
Cc1ccc(N=C/C(C(=O)C(F)(F)F)=C(\O)c2ccco2)cc1Cl	hcDAF-12 act 17.8, hgDAF-12 ag 16.3, ssDAF12 agonist 1.4, DAX1 inh-2 5.2 | DAX1 inh confirm 16.3 | SF1 mutant ctr 8.7 | LXRb hcDAF ctr inactive | hcDAF12 conf 10.2
COC(=O)c1ccccc1NC(=O)NCc1ccccc1	none
COC(=O)[C@]12C[C@H](CC(=O)NCc3ccc(C)o3)C(=O)N(Cc3ccccc3)C1=C[C@H](C(C)(C)C)O[C@@H]2C	none (no result: DAX1 inh-1)
COc1ccc(C2=Nc3ccccc3N(C(=O)Cc3cc(OC)cc(OC)c3)C2C(=O)NC(C)C)cc1 (stereo not given)	hcDAF-12 act 6.7, hgDAF-12 ag 12.0, ssDAF12 agonist 0.9, DAX1 inh-2 6.0 (no result: DAX1 inh-1) | DAX1 inh confirm 9.8 | SF1 mutant ctr 6.4 | LXRb hcDAF ctr inactive | hcDAF12 conf 5.7
CCNC(=O)N(C)[C@H]1C[C@H]2c3[nH]c4c(-c5cccc(C)c5)cccc4c3CCN2C[C@H]1[C@H](C)O	none (no result: DAX1 inh-1)
Fc1ccc(-c2cnn3c(-c4cccs4)ccnc23)cc1	hcDAF-12 act 32.0, hgDAF-12 ag 33.0, ssDAF12 agonist 3.9, DAX1 inh-1 4.9, DAX1 inh-2 7.2 | DAX1 inh confirm 18.1 | SF1 mutant ctr 11.3 | LXRb hcDAF ctr inactive | hcDAF12 conf 23.1
O=C(CN1CCN(Cc2ccccc2)CC1)Nc1cccc(Cl)c1	none
COC(=O)C1=C(C)N(Cc2ccc(Br)cc2)C(=S)NC1c1cccc(OC)c1 (stereo not given)	none (no result: DAX1 inh-1)
Cc1ccc2[nH]c(=O)c3cc(C(=O)N(C)c4ccc(C)c(C)c4)sc3c2c1	none
Cn1cc(Cl)c(C(=O)Nc2nc3ccccc3s2)n1	hcDAF-12 act 20.9, hgDAF-12 ag 19.0, ssDAF12 agonist 3.3, DAX1 inh-2 7.0 | DAX1 inh confirm 14.3 | SF1 mutant ctr 7.3 | LXRb hcDAF ctr inactive | hcDAF12 conf 17.9
Cn1cc(Cl)c(C(=O)Nc2cccc(Cl)c2Cl)n1	none
Cn1ncc(Cl)c1C(=O)Nc1ccc2c(c1)CCC2	hcDAF-12 act 6.8, ssDAF12 agonist 1.3, DAX1 inh-2 5.8 | DAX1 inh confirm 5.3 | SF1 mutant ctr inactive | LXRb hcDAF ctr inactive | hcDAF12 conf 5.7
CC(=O)NNc1ncnc2c1cnn2-c1ccccc1	none
CCCn1c2ccccc2c2cnn(CC(=O)NCCCOC)c(=O)c21	none
COc1ccc(OCc2cc(C(=O)NC(C)Cn3cncn3)no2)c(Cl)c1 (stereo not given)	hcDAF-12 act 6.7, hgDAF-12 ag 10.6, ssDAF12 agonist 0.9, DAX1 inh-2 6.0 | DAX1 inh confirm inactive | SF1 mutant ctr inactive | LXRb hcDAF ctr inactive | hcDAF12 conf 6.8
Fc1cccc(F)c1/C=C/c1ccc2ccccc2n1	hcDAF-12 act 23.0, hgDAF-12 ag 20.1, ssDAF12 agonist 2.7, DAX1 inh-2 5.7 | DAX1 inh confirm 15.8 | SF1 mutant ctr 8.4 | LXRb hcDAF ctr inactive | hcDAF12 conf 22.9
CS(=O)(=O)Nc1ccc(C(=O)Nc2ccc3c(c2)OCCO3)cc1	none (no result: hcDAF-12 act, hgDAF-12 ag, ssDAF12 agonist, Rev-erbA mod, DAX1 inh-2)
CCOc1ccc(NC(=O)c2cccc(NC(=O)c3ccccc3)c2)cc1	none
Cc1ccc(SCc2cn3c(C)csc3n2)cc1	hcDAF-12 act 8.0, hgDAF-12 ag 11.9, DAX1 inh-2 5.2 | DAX1 inh confirm 17.1 | SF1 mutant ctr 7.0 | LXRb hcDAF ctr inactive | hcDAF12 conf 7.8
C/C(=N\Nc1ccc(C(=O)O)cc1)c1ccc(Br)cc1	hcDAF-12 act 11.6, hgDAF-12 ag 19.2, DAX1 inh-2 5.1 | DAX1 inh confirm 16.3 | SF1 mutant ctr 5.3 | LXRb hcDAF ctr inactive | hcDAF12 conf 13.7
COc1cccc(NC(=O)N2CCCCCC2)c1	hcDAF-12 act 7.7, DAX1 inh-2 4.6 | DAX1 inh confirm 5.7 | SF1 mutant ctr 4.0 | LXRb hcDAF ctr inactive | hcDAF12 conf inactive
N/C(=N\OC(=O)c1ccccc1Cl)c1ccccc1	hcDAF-12 act 16.6, hgDAF-12 ag 18.3, ssDAF12 agonist 3.3, DAX1 inh-2 6.1 | DAX1 inh confirm 19.5 | SF1 mutant ctr 11.2 | LXRb hcDAF ctr inactive | hcDAF12 conf 26.1
COC(=O)c1cc2c(c3c4cc(C)ccc4n(S(=O)(=O)c4ccc(C)cc4)c13)C(=O)N(Cc1ccccc1OC)C2	none (no result: DAX1 inh-1)
Cc1noc(NS(=O)(=O)c2ccc(N/C=C/C(=O)c3ccc(F)cc3)cc2)c1C	none
Nc1[nH]n(-c2ccccc2)c(=O)c1N=Nc1ccc2c(c1)OCCO2	hcDAF-12 act 9.4, hgDAF-12 ag 15.3, ssDAF12 agonist 2.1, DAX1 inh-2 5.0 | DAX1 inh confirm 12.9 | SF1 mutant ctr 6.0 | LXRb hcDAF ctr inactive | hcDAF12 conf 11.7
COC(=O)[C@]12C[C@H](CC(=O)NCCc3ccccc3OC)C(=O)N(Cc3ccc(Cl)cc3Cl)C1=C[C@H](C(C)C)O[C@@H]2C1CC1	none (no result: DAX1 inh-1)

Source: PubChem (several laboratories)
